The whole screen tested about 31,000 sequences, of which about 1,400 (4.5%) were called active. The full list was thinned out, with actives kept by preference. A number with no mark means an inactive call.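 Rule for the calls: active = median seed-adjusted z-score above 1 or below -1; inactive = the rest.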
assay: Novel Modifiers of Survival Motor Neuron (SMN) Protein: Gene Identification via Genome-wide siRNA Screen; details: HEK293T SMN2-luciferase reporter, siRNA knockdown, 72 h; actives lie on both sides;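 note: luminescence tracks full-length SMN protein made from the SMN2 reporter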
Method in brief: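 Genome-wide siRNA screen (10418 genes, 3 siRNAs each, 1 pmol per well) by reverse transfection in HEK293T cells stably carrying an SMN2-luciferase reporter; luminescence after 72 hours, normalized to negative-control siRNA, log10-transformed, MAD-scored.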

Sequence	median seed-adjusted z-score
ACAACUUCGUUUUCGGUCATT against TUBB2C	0
GCAGAUGUAUAAGAAGGCATT against RRM2	-3.84 (active)
GCUUCACCAUCGAAUCCAATT against FLT4	-0.861
GGGUUUUCAUUCAGAUGAATT against MLL4	-0.259
ACAGCCGCAUGAACAAGGATT against B3GNT7	-1.05 (active)
AGCUCGUACUGUUCCAAUATT against MMP19	0.43
GACGAAUCACUGCAGUUUATT against GOSR2	-1.25 (active)
CGAUAUGAUUGGCCAGAGATT against GIPC3	-0.27
GCUUCUCUUUGAAUACCCATT against KCNA2	-1.03 (active)
GGCAAAUGGUUGAGACUGATT against YWHAE	1.38 (active)
CGGACAUUCGUGCAAAGAATT against PRPF6	-1.06 (active)
GACCAUGGAUAAUAAGAAATT against CLCN6	-0.136
CUAACGAAGAUUCACCCAATT against ASPN	-0.0432
GCAUCGACCUGAUUCACAATT against AP3B2	-2.45 (active)
GGAGCACAGAGGCUCAGAATT against TNFRSF13B	0.152
GCUUUUAUCCUAGACAUCATT against PAQR8	0
GGGUACAAGUUACCUAAUATT against TDRD6	0
GGAAGAAGGUAUUCCGUAUTT against CHD5	-0.195
CUACCACAAUCAUCGAAAATT against FABP3	-0.0786
GGACGAAUGAGUUCCAGUUTT against PCDHB8	1.15 (active)
GAUUGCAGCCAAUCCCUUUTT against TBX6	0.144
GGUCUACCGGAUUAUCACATT against BRD2	-0.242

Sequence	median seed-adjusted z-score
CGACUUCUCAGAAGGCAGATT against GATA4	-0.24
GCUCGUGAUUGAUGCUGCATT against NGB	0
GCACCAAAGUAUACAACGATT against PRKAR2B	-0.777
CUAUGGACUUCAUCGCUUUTT against EEF1E1	-1.45 (active)
CUUUGGAACAAAUACCGAATT against NXN	0.175
GGGCUACCAUCUCCUUUCATT against SLC23A3	-0.254
ACAUCUUCAAGGCCCUUUUTT against CTDSP2	0.498
GGUGCUACGUUAGACCAGUTT against SNRPA1	-2.71 (active)
CAAGUAUGAUCAGCAAUGATT against ENG	-0.254
CACCUACUGUAGAGGUGAATT against GPRC6A	0
GAAAAUGUGGGAUCAAGAATT against COQ7	0.159
CAACCUUAUUAUCAUUGAATT against SF3B3	-2.53 (active)
CAGUAUACGUGGUGCACGATT against PFKL	0
GCAAGUGAAUAUGCGGAUATT against SNRPE	-2.77 (active)
ACUAACAUCCCAGACUUUATT against VWA1	0.289
CUCUACCCGUGCUAUAUAATT against TIGD1	0.224
CUUCCAUGCCUUUGACCUATT against CDCP2	0.0708
GUGCGAUUCUGGAUGACAATT against EVI1	0
GGAAAACAAGCUCAUCAAUTT against HOXA6	-0.282
CUAUACUCUUCGCUCCUAUTT against SIGMAR1	-1.4 (active)
GAACUGUCGUAAACGCAAATT against NFE2L3	0.118
GAGUCUUUAUUGGUAAAGATT against GLRX	-0.0561

Sequence	median seed-adjusted z-score
GGAGGCACCUCUCAAGAUATT against THRAP3	-0.852
GAUCACGUUUGACAACAAATT against MCOLN1	-0.522
GUGUCGAGCUUGCAACUGUTT against LAMC2	-0.186
GCCUAGGAGCGAGGACUUATT against DNAJC30	0.329
GGCACUAUUCUGCUAAGAATT against RAPGEF5	0.529
CCAACAUCGAGUCCCUCAATT against SLC29A3	-0.0626
UAACCGAUUUGAUAUGAAUTT against ANKRA2	1.26 (active)
CGCUAUACCUACCAGCAAATT against DNAJB12	0
CAACAAAAGUUUCAUGCUATT against STK35	0.519
GGAAAUUAGCUGCAGCUGATT against PPP1R2	0.208
GGUGGUACAAGAGAACGAATT against JARID2	0.115
GCCUAUCAGGAUCCCAGCATT against RIN1	-0.0694
CAUGGAACAUUGUGAGAAATT against RPS6KB1	1.4 (active)
CAGUCUUACUGGGAACAAUTT against TGDS	-0.196
GAAAUUGCCUAUUACUCUUTT against SLC19A2	-0.679
GAAUUCGCUUCAUCCAUUUTT against POMT2	-0.614
UCAUGCUCAUUGGGAAUAATT against RAB2B	0.882
CAUGUUAAUUGUUAAGGAUTT against WFDC8	0.0427
CACCUGUACUUAUCCCGAATT against MEGF10	0.622
GGUUCACGGCUAAAGCAAUTT against DGCR8	-0.266
CUUCCGUUAUGAUACAGAATT against GABRA2	-0.272
GACUUGAAGAUGCUAAUCATT against TIPIN	0

Sequence	median seed-adjusted z-score
GGCUAGUACUGACAGAUGATT against CREB3	0.0509
GAACAGAUGUUUGAGACUUTT against GUCA1A	0.101
GGAUUCAACUUUACAAGAATT against BTD	-0.165
GCAUCUCAUCGGAAGAGGATT against MAP3K12	-0.6
GCAGGUACAUCUCGCCUGATT against ENO1	0.0766
AGAAUGUCUUGAUUGUGGATT against HPRT1	-0.0463
GCAGAGCGGGUUAAAAUGATT against DNAJC2	-0.0357
GAAACAGUGCUAGAUAAAATT against SULT1C2	0
CAGAGACCCUUGAUAAACUTT against PIK3AP1	0.0678
GGCUAAUACUGGAAUUGCUTT against SLC38A2	-1.04 (active)
CCAACAUCUGGAACGAAUATT against KCNT2	0.449
CCAACCUAAUUAUGGAGGATT against PCDHGB4	0.176
GAAUCACCAGCUAAACUAUTT against STARD6	0.0605
GCUUUACAGAAAGCCGUGATT against STRADB	0.21
CAAUGAUCAUGGACCGUUUTT against CPEB3	0.086
CCACUAAAGGAUCAACGUATT against PHKB	-0.142
CACUGGAUUUGAGAGGUUATT against ABHD7	-0.301
GCUUUUCCCGGUCAGAUCATT against KLF12	-0.0892
GAACUAAACUUGUUAAUGATT against TRIM36	-0.262
GCAUAAAUGAAAUCUCGGATT against ZMYND8	-0.065
CAGCCUUCAUGAGAUGUUATT against AMPD3	-0.0865
CCCUUACCCAAAACGAGAATT against CDK8	-1.47 (active)

Sequence	median seed-adjusted z-score
GGACAAGUAGCAAAGCGAATT against SLC7A14	0.132
CGAGUGUCUUCACUACAAATT against IL3RA	-0.951
CAGUCGAACCUUUCCCAGATT against MSRA	-0.0316
ACAUGAAGGUGAAUCCUGUTT against COX4I2	-0.0202
GCCUGUGAAGUGAACCUGATT against TMPRSS6	1.29 (active)
CUACUAUCCUGGUUCUGGATT against PROS1	0.436
CAGAACCUGUUGUAGAAAATT against GSPT2	0.846
CUCCUGCCUUGAGCCCUUATT against GFRA4	-1.59 (active)
GGAGGUCAUUAAAACACCATT against HADH	1.11 (active)
GGCUUUGAAUUCAAUCUAUTT against GPR149	-0.186
GAGCUGAGCUGUCGAUAUATT against SUPT6H	-2.54 (active)
GCAAGGUUCCUAGCGUGUATT against VCAM1	0.19
CAAGAAAACCAGAAUGGAATT against SERPING1	-0.244
GGAAGAAGGUUCUCAAACATT against RETSAT	-1.7 (active)
GAUCCAAGCUAAUAUGAGATT against TGM5	0.0181
CCACAAAGACCGUCGCUUUTT against RHOBTB2	-0.139
GGGAAGAACAGAAUACUGATT against ZNF563	0.00283
CGCAAGGACAGAAAACCAATT against ASMT	-0.322
CCAAUUCCAGGUUAACUUUTT against S100A7A	0.212
CGGAGUUUGUUGAUAUCGATT against LGI2	0
GUUUGAUGGUGAUAAGAAATT against PGD	-1.55 (active)

— PubChem BioAssay AID1347426 (Functional Genomics Laboratory (NCATS/FGL), 2020)
